In the supplement of paper PMC11732987, “Enantioselective OTUD7B fragment discovery through chemoproteomics screening and high-throughput optimisation” (Communications Chemistry, 2025):

Tests used:
Assay in all cases: log2 ratio of Biotin-Ahx-Ub-VS probe labelling (fragment/DMSO); higher = less target engagement (more negative = stronger competition), active = hit call of the paper (q ≤ 0.05, log2 ratio ≤ -1)
Details in all cases: compound concentration: 200 uM; treatment time: 3 h
[1] = target: T1, OTUD6B (UniProt Q8N6M0)
T1 sequence (whole entry): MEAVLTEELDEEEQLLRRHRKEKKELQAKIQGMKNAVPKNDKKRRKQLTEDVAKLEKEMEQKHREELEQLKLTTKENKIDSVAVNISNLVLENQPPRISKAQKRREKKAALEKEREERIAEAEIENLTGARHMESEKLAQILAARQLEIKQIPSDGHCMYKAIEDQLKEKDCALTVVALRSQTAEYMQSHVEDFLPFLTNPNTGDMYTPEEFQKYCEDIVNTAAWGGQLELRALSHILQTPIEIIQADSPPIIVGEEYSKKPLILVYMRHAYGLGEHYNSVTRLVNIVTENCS
Method in brief: (§1)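 Average log2 ratios of fragment over vehicle were obtained by unpaired t-test from global-median-normalised Spectronaut label-free quantities. Proteins with ≥2 unique peptides were included. HEK293T lysate (495 µg per sample) was treated in triplicate with fragment at 200 µM or vehicle for 3 h, then with Biotin-Ahx-Ub-VS at 0.5 µM final for 1 h, and labelled DUBs were NeutrAvidin-enriched and run by diaPASEF LC-MS/MS.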

[2] = target: T2, OTUD7B (UniProt Q6GQQ9)
T2 sequence (whole entry): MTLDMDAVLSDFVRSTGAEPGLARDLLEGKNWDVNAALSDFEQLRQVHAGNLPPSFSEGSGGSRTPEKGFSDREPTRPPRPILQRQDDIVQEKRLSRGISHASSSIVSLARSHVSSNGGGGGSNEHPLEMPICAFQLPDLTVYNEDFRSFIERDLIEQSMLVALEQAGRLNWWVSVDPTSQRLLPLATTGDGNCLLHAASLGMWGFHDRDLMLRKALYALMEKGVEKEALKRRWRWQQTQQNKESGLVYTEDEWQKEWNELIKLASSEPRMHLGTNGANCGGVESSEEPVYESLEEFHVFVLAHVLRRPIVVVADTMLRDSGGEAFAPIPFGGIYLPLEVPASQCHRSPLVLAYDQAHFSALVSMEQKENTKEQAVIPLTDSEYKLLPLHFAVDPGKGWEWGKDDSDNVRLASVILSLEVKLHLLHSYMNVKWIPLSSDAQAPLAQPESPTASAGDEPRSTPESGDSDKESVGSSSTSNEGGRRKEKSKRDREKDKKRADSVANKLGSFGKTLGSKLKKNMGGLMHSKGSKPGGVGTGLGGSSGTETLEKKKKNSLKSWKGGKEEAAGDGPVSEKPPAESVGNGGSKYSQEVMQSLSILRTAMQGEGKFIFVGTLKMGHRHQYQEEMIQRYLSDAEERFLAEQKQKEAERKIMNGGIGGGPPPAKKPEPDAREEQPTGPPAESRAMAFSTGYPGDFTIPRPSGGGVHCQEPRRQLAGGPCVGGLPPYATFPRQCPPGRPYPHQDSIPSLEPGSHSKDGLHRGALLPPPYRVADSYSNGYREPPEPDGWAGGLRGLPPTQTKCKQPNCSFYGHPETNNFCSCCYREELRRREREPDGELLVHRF
Method in brief: as §1

[3] = target: PRPF8 (UniProt Q6P2Q9)
Method in brief: as §1

[4] = target: T3, PSMD7 (UniProt P51665)
T3 sequence (whole entry): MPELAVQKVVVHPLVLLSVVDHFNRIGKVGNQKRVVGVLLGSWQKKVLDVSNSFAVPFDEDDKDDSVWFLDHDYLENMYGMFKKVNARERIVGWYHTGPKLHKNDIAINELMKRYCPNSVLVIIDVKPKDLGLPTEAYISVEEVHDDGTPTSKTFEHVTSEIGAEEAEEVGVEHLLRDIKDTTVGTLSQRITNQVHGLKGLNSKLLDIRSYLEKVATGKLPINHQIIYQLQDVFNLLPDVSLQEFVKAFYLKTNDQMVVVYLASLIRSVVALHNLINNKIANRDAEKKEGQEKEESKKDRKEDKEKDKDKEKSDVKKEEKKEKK
Method in brief: as §1

[5] = target: UCHL1 (UniProt P09936)
Method in brief: as §1

[6] = target: T4, UCHL3 (UniProt P15374)
T4 sequence (whole entry): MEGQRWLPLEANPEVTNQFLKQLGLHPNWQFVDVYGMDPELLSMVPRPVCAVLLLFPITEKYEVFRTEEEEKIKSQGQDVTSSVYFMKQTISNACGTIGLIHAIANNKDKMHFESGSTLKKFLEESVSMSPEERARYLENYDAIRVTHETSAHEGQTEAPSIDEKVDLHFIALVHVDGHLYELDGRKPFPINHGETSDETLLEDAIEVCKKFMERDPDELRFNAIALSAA
Method in brief: as §1

[7] = target: T5, UCHL5 (UniProt Q9Y5K5)
T5 sequence (whole entry): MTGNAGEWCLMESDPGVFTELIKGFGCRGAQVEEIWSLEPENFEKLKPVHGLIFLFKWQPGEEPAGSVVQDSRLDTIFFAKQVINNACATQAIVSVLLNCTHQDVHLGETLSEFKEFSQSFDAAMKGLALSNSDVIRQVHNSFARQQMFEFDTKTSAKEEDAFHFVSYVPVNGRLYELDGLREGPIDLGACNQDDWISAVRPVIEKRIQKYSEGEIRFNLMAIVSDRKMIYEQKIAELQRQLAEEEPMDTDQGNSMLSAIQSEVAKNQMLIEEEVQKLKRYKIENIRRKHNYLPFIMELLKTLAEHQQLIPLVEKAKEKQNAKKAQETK
Method in brief: as §1

[8] = target: USP10 (UniProt Q14694)
Method in brief: as §1

[9] = target: T6, USP15 (UniProt Q9Y4E8)
T6 sequence (whole entry): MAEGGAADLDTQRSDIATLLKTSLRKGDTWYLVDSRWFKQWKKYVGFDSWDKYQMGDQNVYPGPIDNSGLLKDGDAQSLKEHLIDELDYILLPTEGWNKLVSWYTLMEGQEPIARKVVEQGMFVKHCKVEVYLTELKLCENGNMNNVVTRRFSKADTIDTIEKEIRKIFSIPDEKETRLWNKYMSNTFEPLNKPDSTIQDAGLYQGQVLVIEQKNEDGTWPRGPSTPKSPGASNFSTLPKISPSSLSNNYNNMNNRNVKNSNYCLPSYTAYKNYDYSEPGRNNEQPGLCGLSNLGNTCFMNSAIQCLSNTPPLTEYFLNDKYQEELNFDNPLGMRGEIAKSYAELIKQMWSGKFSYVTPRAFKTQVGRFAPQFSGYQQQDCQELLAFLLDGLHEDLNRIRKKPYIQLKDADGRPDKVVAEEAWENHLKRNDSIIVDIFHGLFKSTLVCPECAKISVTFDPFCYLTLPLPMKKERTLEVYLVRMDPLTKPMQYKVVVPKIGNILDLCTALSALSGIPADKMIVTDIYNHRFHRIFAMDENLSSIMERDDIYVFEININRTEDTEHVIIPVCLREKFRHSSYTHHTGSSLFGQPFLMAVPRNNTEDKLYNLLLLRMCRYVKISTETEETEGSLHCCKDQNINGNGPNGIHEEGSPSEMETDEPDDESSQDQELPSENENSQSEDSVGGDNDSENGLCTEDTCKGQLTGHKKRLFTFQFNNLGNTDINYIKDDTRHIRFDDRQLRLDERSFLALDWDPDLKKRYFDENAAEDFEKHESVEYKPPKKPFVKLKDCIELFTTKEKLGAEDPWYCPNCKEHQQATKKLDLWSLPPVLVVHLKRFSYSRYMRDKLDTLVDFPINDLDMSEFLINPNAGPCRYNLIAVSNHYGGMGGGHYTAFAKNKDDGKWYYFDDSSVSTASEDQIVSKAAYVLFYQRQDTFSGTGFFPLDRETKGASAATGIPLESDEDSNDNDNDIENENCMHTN
Method in brief: as §1

[10] = target: USP16 (UniProt Q9Y5T5)
Method in brief: as §1

Measured: log2 ratio of Biotin-Ahx-Ub-VS probe labelling

USP16, sequence (Q9Y5T5 whole entry, looked up): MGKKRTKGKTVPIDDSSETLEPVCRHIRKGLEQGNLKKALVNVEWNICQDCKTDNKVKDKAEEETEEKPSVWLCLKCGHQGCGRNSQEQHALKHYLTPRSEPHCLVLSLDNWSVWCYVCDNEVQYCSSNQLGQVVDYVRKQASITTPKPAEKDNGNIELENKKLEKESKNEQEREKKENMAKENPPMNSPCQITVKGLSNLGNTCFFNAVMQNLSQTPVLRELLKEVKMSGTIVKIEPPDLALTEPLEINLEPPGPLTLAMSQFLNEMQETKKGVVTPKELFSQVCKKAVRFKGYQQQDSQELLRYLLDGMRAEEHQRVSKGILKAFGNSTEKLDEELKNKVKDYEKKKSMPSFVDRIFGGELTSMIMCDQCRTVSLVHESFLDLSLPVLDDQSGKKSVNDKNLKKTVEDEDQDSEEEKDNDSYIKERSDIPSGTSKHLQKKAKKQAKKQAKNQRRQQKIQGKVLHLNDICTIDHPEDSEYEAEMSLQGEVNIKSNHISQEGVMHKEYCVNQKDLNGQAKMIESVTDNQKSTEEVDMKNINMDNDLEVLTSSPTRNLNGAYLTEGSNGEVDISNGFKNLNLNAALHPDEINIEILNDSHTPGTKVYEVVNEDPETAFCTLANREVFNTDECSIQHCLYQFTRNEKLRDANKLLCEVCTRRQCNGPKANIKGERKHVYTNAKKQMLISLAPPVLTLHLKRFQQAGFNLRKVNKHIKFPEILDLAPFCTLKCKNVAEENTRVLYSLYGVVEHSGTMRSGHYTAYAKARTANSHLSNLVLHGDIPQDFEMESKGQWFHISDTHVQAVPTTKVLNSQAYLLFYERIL
USP10, sequence (Q14694 whole entry): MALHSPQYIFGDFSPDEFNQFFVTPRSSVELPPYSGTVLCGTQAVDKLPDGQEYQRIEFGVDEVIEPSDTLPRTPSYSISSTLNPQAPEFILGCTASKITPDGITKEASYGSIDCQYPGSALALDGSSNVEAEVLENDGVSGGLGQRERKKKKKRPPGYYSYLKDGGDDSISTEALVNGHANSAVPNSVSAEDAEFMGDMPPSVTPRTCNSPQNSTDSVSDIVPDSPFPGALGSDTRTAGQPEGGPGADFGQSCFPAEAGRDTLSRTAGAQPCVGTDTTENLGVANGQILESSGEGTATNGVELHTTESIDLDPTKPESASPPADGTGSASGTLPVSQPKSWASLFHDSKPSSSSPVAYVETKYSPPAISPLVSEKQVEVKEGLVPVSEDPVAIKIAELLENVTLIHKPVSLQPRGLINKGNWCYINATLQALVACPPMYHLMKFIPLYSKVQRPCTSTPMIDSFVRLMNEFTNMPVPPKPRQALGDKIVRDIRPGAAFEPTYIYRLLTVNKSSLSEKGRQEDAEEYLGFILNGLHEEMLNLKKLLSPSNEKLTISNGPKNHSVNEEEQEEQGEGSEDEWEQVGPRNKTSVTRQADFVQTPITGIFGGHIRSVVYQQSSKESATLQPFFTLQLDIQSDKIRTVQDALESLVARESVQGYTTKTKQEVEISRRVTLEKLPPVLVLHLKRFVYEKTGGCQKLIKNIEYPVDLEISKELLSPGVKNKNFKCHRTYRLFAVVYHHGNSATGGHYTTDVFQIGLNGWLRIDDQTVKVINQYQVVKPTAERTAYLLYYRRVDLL
UCHL1, sequence (P09936 whole entry, looked up): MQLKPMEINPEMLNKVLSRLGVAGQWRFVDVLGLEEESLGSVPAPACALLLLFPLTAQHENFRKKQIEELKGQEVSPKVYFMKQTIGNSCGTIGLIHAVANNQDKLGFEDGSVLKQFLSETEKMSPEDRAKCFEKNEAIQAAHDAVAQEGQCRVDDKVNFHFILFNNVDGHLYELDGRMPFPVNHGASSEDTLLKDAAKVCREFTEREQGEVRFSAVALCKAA

Cl.Cn1c(CNC(=O)CCl)nc2cccnc21
inactive: [1] -0.213 | [2] -0.356 | [3] -0.144 | [4] -0.0899 | [6] 0.177 | [7] -0.302 | [8] -0.0558 | [9] -0.177 | [10] -0.246
active: [5] -1.17
